Bioassay records: PubChem, National Center for Advancing Translational Sciences (NCATS)
A selection: hits, their analogues and other compounds. The true share with any hit is near 9.4%.
Pf growth 48h: P. falciparum growth inhibition at 48 hours (one generation); P. falciparum luciferase growth in erythrocytes, 48 h; Potency, µM (series often up to 28.7 µM), inactives show at the highest dose activity change, negative = inhibition, actives largely listed as inhibitors; 5.9% of 310,000 active; note: % is set by controls: 0 for no effect and ±100 for the full control effect
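Here the parasites carry a stable luciferase gene and grow inside erythrocytes in Albumax-based RPMI medium with compound for one erythrocytic cycle. Activity is scored as loss of luminescent signal.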
Pf growth 96h: P. falciparum growth inhibition at 96 hour, primary screen for plastid delayed-death inhibitors; P. falciparum luciferase reporter growth, 96 h; AID 504834; 6.9% of 320,000 active; Potency, µM (doses to about 28.7 µM), for inactives: top-dose activity change, negative = inhibition, usual class: inhibitors; note: % is set by controls: 0 for no effect and ±100 for the full control effect
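Infected RBCs, 2% Hct / 0.05% parasitemia final; luciferase-reporter P. falciparum; cpd 96 h, 37 C, 5% CO2; luciferase detection reagent; luminescence.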
SARS PLP yeast: blocks SARS-CoV papain-like protease in a yeast assay. Potency, µM (doses to about 32.9 µM), inactives show at the highest dose activity, positive = growth rescue, most hits filed as activators. AID 485353. 0.19% of 330,000 active. S. cerevisiae expressing SARS-CoV PLpro, growth rescue; calls by dose curve; note: 0% is about no effect; nearly all actives have a fitted effect of over 55% in size
AMA1-RON2 inh: disrupts binding of P. falciparum AMA1 to RON2 | AlphaScreen AMA1-biotinylated RON2 peptide binding | Potency, µM (series often up to 58.2 µM), for inactives: top-dose activity change, negative = inhibition, most hits filed as inhibitors | 0.2% of 360,000 active;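 note: 0% = vehicle wells and -100% = peptide control; nearly all actives have a fitted effect of over 45% in size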
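AMA1 (3D7) with his tag at 25 nM final met compounds first, then biotinylated RON2 peptide at 25 nM; detection used donor plus acceptor beads, 10 µg/mL apiece, read by AlphaScreen after 30 min at room temperature.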
Starred values were filed as active, the others as inactive; ? = inconclusive; · = not tested or not shown; [ ] = dose if it differs, or a comment. Unless noted, calls come from the whole dose curve; as a rule, active = well fitted curve in the direction sought with a large enough effect; inconclusive = small, poorly fitted or top-dose-only effect, or another doubt; inactive = no such curve, though single readings can be large; an effect the other way counts as inactive or inconclusive. Potency is the fitted concentration of half-maximal effect.

SMILES | Pf growth 48h | Pf growth 96h | SARS PLP yeast | AMA1-RON2 inh
Cc1cccc(C(=O)NNC(=O)c2c(O)c3ccccc3n(C)c2=O)c1 | 0% | 0% | -37% | 48%
Cc1ncc([N+](=O)[O-])n1Cc1ccc(Cl)cc1 | 3% | 7% | 7% | 0%
CCN(CC)CCNC(=O)c1cc(-c2cccnc2)nc2ccc(S(=O)(=O)N3CCC(C)CC3)cc12 | ? | 13µM* | 6% | -2%
COc1cc2c(cc1NC(=O)COc1ccc3ccccc3c1)oc1ccccc12 | · | 4% | 11% | 4%
O=C(c1ccccc1)c1cn(CC(=O)N2CCCC2)c2ccccc12 | · | 3.7µM* | 7% | 5%
COc1ccc(-c2cc3nc(-c4ccccc4)cc(N4CCN(C(C)=O)CC4)n3n2)cc1 | · | · | · | 69%
O=C(COC(=O)c1cnc(Cl)c(Cl)c1)c1ccc(F)cc1 | · | · | -2% | 0%
CCC(=O)NC(c1cc(Cl)c2cccnc2c1O)C1CC1 (centres undefined) | 3.7µM* | 2.9µM* | 6% | ·
CCCCCCN1CCN(c2ccccc2Cl)CC1 | -15% | ? | 0% | 9%
CCC(C(=O)NC(C)(C)C)N(Cc1ccco1)C(=O)Cn1nnc(-c2ccc(F)cc2)n1 (centres undefined) | ? | -3% | -1% | -3%
O=C(CSCC(=O)Nc1ccccc1)N/N=C/c1c(O)ccc2ccccc12 | 2.6µM* | 1.9µM* | 29% | 28%
O=C(CN(CC1CCCO1)S(=O)(=O)c1ccc(S(=O)(=O)NCC2CCCO2)cc1)Nc1ccccc1 (centres undefined) | -15% | -13% | · | 2%
Cn1c2ccccc2c(=O)c2c(=O)n(-c3ccccc3)c(C3CCCCC3)nc21 | 9.3µM* | 9.3µM* | -22% | -7%
COc1ccccc1NS(=O)(=O)c1cccc(NC(=O)c2nn(C)c(=O)c3ccccc23)c1 | ? | 10µM* | 2% | -2%
O=C(NCCC1=CCCCC1)C(c1ccccc1)c1ccccc1 | ? | ? | 0% | 2%
CCOc1ccc(-c2nc(-c3cccs3)c(CC(=O)O)s2)cc1OC | 41% | 134% | 0% | -6%
Cc1nnc(NC(=O)CSc2ccc3nnc(-c4ccccn4)n3n2)s1 | ? | ? | -2% | -22%
COc1cccc(Nc2nc3ccccc3n2C(C)C)c1 | 15% | -2% | 19% | 0%
O=C(Nc1cccc(C(F)(F)F)c1)C1CCCN1S(=O)(=O)c1cccc2cccnc12 (centres undefined) | ? | 10µM* | 0% | -2%
CC(C)=CCN1CCN(Cc2cccn2-c2nccs2)CC1CCO (centres undefined) | -12% | 10µM* | 0% | -5%
CC(C)(C)OC(=O)NCCCCCNC(=O)c1ncn(Cc2ccccc2)c1C(=O)NCCCCCNC(=O)OC(C)(C)C | · | · | 8% | -5%
COc1ccc(OC)c(-c2nn(-c3ccccc3)cc2C(=O)NCC2CCCO2)c1 (centres undefined) | · | · | · | -6%
CC(=O)c1ccc(N2CCN(C(=O)C3CCCN3S(=O)(=O)c3cccc4nsnc34)CC2)cc1 (centres undefined) | ? | 13µM* | 1% | -3%
COC(=O)c1ccccc1C(=O)c1cccc2ccccc12 | 0% | 0% | 14% | 17%
COc1ccc(N2CCOCC2)c(NC(=O)c2cccc3ccccc23)c1 | 3.7µM* | 7% | -9% | -10%
SMILES | Pf growth 48h | Pf growth 96h | SARS PLP yeast | AMA1-RON2 inh
O=C(NC(=S)NCC1CCCO1)c1ccc(Cl)cc1 (centres undefined) | 67% | 15% | 18% | 1%[2.32 µM]
COc1cc(SC#N)ccc1N=Cc1c(C)[nH]n(-c2cccc3ccccc23)c1=O | 9.3µM* | 0.74µM* | 1% | -8%
Cn1c(=O)[nH]c(=O)c2c1nc(N1CCCCC1)n2CCCSc1nc2ccccc2s1 | ? | 4.1µM* | 10% | 0%
CCOC(=O)C1=C(C)NC(C)=C(C(=O)OCC)C1C(=O)OCC(=O)N1CCc2ccccc21 | 10µM* | · | 0% | 3%
CC1CCC(C(C)C)C(OCC(O)C[N+]2(C)CCCCC2)C1 (centres undefined) | ? | 92% | 1% | 5%
Cn1nnnc1SCCNC(=O)C1CCC(=O)N(Cc2cccc(C(F)(F)F)c2)C1 (centres undefined) | · | · | · | 2%
CC(C(=O)N1CCOCC1)c1ccccc1 (centres undefined) | 56% | 43% | 1% | -5%
CCOc1ccc2nc(SCC(=O)N3c4ccccc4Sc4ccccc43)sc2c1 | 3% | -11% | 1% | 6%
CN(C)S(=O)(=O)N1CCN(S(=O)(=O)c2ccc3ccccc3c2)CC1 | · | ? | -5% | 2%
C=CCNC(=O)CC1C(=O)NCCN1Cc1c(F)cccc1Cl (centres undefined) | 24% | ? | 1% | 16%
Cc1ccc(S(=O)(=O)N(C(=O)c2ccncc2)c2ccc(OC(=O)c3ccncc3)c3ccccc23)c(C)c1 | · | 9.3µM* | -6% | -10%
Cc1cc(O)c(NC(=O)c2ccc(Br)o2)cc1C | 12µM* | 118% | -9% | -25%
O=C(CCCn1c(=O)c2ccccc2n(Cc2cccc(F)c2)c1=O)NC1CCN(Cc2ccccc2)CC1 | 6.6µM* | ? | 0% | ·
Cc1c(O)ccc(NC(=O)/C=C/c2ccccc2)c1C | 13% | ? | -1% | 5%
Nc1nc2c(ncn2-c2ccccc2)c(=O)[nH]1 | · | · | · | -6%
O=C(Nc1ccccc1)c1ccc2c(c1)CCN2S(=O)(=O)c1ccccc1 | 3.7µM* | 92% | -5% | 0%
Cc1ccc(S(=O)(=O)c2nc(S(=O)(=O)c3ccc(C)cc3)c(N3CCN(CCO)CC3)s2)cc1 | 5.2µM* | -31% | 3% | 5%
O=[N+]([O-])c1ccc(Cl)c(S(=O)(=O)n2ccnc2)c1 | 2.9µM* | -5% | 0% | -15%
O=C(CCCN1C(=O)/C(=C/c2ccco2)SC1=S)Nc1cccc(C(=O)O)c1 | -8% | 13µM* | -1% | -5%
CCC(C)(C)n1nnnc1C(c1ccc(OC)c(OC)c1)N1CCN(c2ccccc2)CC1 (centres undefined) | ? | 26% | 3% | -7%
COCc1c(C(=O)N/N=C(/C)c2cccs2)nnn1-c1nonc1N | 29% | ? | 1% | -8%
COc1ccccc1/C=C/C=N/NC(=O)c1ccc2nc[nH]c2c1 | ? | 9.3µM* | 7% | ·
Nc1c(C(=O)NCc2ccccc2)sc2nc(N3CCOCC3)c3c(c12)CCCC3 | ? | 12µM* | 0% | -4%
Cc1ccc2cc3cc(C(=O)NCCCN4CCc5ccccc5C4)oc3nc2c1 | 8.3µM* | · | -6% | -2%
C=CCN1CC(O)=C(c2ccccc2)C1=N | 36% | 2% | -13% | -4%
CCOC(=O)c1c(-c2ccccc2)csc1NC(=O)CSc1nc(C)cc(C)n1 | 13µM* | ? | -17% | -5%
O=C(CC1SC(=Nc2ccc(OC(F)F)cc2)N(CCC2=CCCCC2)C1=O)Nc1ccccc1F (centres undefined) | 10µM* | 2.6µM* | -5% | -8%[2.32 µM]
Cc1cc(-c2ccc(C(C)C)c(S(=O)(=O)NCc3ccco3)c2)on1 | -19% | ? | -12% | -7%
COc1cccc(C(C(=O)NC2CCCCC2)N(C(=O)c2ccco2)c2ccc(-n3cnnn3)c(C)c2)c1 (centres undefined) | 15µM* | -10% | -15% | 0%
